# Hits are enriched below; roughly 2.7% of the tested compounds scored in any of these assays.
# MITF TRPM1 inh – MITF TRPM1 promoter inhibition in SK-MEL-5 cells | SK-MEL-5 TRPM1 promoter luciferase, 24 h | inhibition, % at 12.5 µM | hit rate 0.83% among 330,000;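 active = mean inhibition across replicates of 60% or more, whatever share of single replicates reaches that level; inconclusive = some that reach 60%, reason not given; inactive = mean inhibition across replicates below 60%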
# Peg3 prom inh – Peg3 promoter activity inhibition; inhibition, % at 20 µM; hit rate 1.7% among 360,000; AID 588405; HeLa PEG-Prom luciferase reporter, luminescence, overnight;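 active = inhibition of at least 50% at 20 µM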
# CF NFkB block – cystic fibrosis NF-kB activation inhibition. inhibition, % at 5 µM. hit rate 0.86% among 360,000. KKLEB NF-kB-GFP reporter, PAF-induced, GFP fluorescence overnight;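 active = at least 50% inhibition at 5 µM, scaled per plate between neutral and stimulator controls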;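 note: PAF is a Pseudomonas aeruginosa culture filtrate used as stimulus; plate controls were PAF-stimulated DMSO wells for no effect and unstimulated DMSO wells for full effect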
# Shn3 inh set2 – inhibitors of Schnurri-3 3'UTR reporter in osteoblasts | Clone20 osteoblast Shn3 3'UTR firefly luciferase, 24 h | inhibition, % at 12.5 µM | hit rate 0.52% among 360,000 | AID 588674;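 active = mean inhibition of at least 75% with every replicate also reaching 75%; inconclusive = mean inhibition at least 75% but some replicate below; inactive = mean inhibition below 75%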;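 note: 0% = median of neutral control wells and 100% = pilot-screen positive control compound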
# HIF-2a inh – blocks HIF-2a reporter activity | inhibition, % at 18.8 µM | hit rate 0.72% among 360,000 | 786-0 RCC cells HIF-2a reporter, luciferase luminescence, overnight | AID 624352;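 active = inhibition of the luminescence signal of 40% or more relative to plate controls, in a single-dose primary screen at 18.75 µM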
# KKLEB tox – counter-screen for CF NF-kB inhibitors: cytotoxicity. KKLEB CF airway cells viability, ATPlite luminescence, overnight; active compounds read low; cells stimulated with P. aeruginosa culture filtrate. activity change (cytotoxicity), % at 5 µM. hit rate 0.36% among 360,000. AID 602141;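 active = corrected activity change at or below -50% at 5 µM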
# An asterisk follows results filed as active; ? = inconclusive; . = no result given.
SMILES,MITF TRPM1 inh,Peg3 prom inh,CF NFkB block,Shn3 inh set2,HIF-2a inh,KKLEB tox
O=c1ccc2ccccc2c2ccccc12,.,103.4*,64.6*,60.2,94.6*,3.3
COc1ccc(/C=C2\C(=O)N(c3c(Cl)cc(Cl)cc3Cl)N=C2NC(=O)c2cccc([N+](=O)[O-])c2)cc1,19.5,76.5*,-14.6,63.2,44.9*,-0.8
CCOc1cc(/C=C2\C(=O)N(c3nc(-c4ccc(Br)cc4)cs3)N=C2c2ccccc2)ccc1O,-2.5,50.7*,-2.5,-5.2,15.2,13.6
Cc1cc(C)cc(CC(=O)N2CCC2(C)C(=O)NS(=O)(=O)c2ccc(Br)cc2)c1 (stereo unspecified),.,-37.3,-2.2,5.9,-6.9,3.9
COc1cc(Cc2nc3ccccc3n2C(C)c2nc3ccccc3[nH]2)cc(OC)c1 (stereo unspecified),.,.,.,.,7.6,.
COc1cccc2sc(N(CCCN(C)C)C(=O)c3ccc(S(=O)(=O)N4CCc5ccccc5C4)cc3)nc12,46.5,85.3*,26.5,15.4,13.3,-15.9
O=[N+]([O-])c1cc([N+](=O)[O-])c2cc3ccccc3nc2c1,53.5,92.3*,84.2*,71.4,14.9,-1.7
Nc1cccc(C(=O)OCC(=O)Nc2cccc3c2C(=O)c2ccccc2C3=O)c1,17.5,25.9,-93.3,-5.5,-20.8,14.7
O=C(C[C@@H]1C[C@H]2c3cc(NC(=O)C4CCC4)ccc3O[C@H]2[C@@H](CO)O1)NCc1ccc(-c2ccccc2)cc1,.,15.6,-3.9,19.2,-3.9,-1.8
COc1cc(/C=C2/CCCC(C(=O)C(F)(F)F)=C2O)ccc1O,8.8,-30.6,19.1,-29.9,-1.9,-3.6
CC1=C(/C=C/C(C)=C/C=C/C(C)=C/C(=O)O)C(C)(C)CCC1,-34.9,12.3,72.9*,17.6,14.4,-8.1
CC(=O)NC1(C)CCC2CC1C(C)=NC2(C)C (stereo unspecified),.,-4.3,-13.2,19.5,1.1,-1.9
COc1cccc(Nc2nc(C(N)Cc3ccc(C(F)(F)F)cc3)cs2)n1 (stereo unspecified),.,99.5*,4.6,9.0,12.9,-11.7
COCCNc1nc(-c2ccccc2CO)c2sc(-c3ccccc3)cc2n1,.,-0.9,19.3,-3.7,-17.3,-30.0
O=C(Nc1nc(-c2ccccn2)cs1)c1ccccc1-n1cnnn1,65.3*,33.1,15.2,94.6*,-22.5,-16.2
COc1ccccc1NC(=O)Nc1ccc(C(=O)N2CCCCC2)cc1,-110.3,-42.8,-5.7,.,-201.7,-3.5
C=CCOc1ccc(C[C@H](N)C(=O)NC[C@H]2O[C@@H](n3cnc4c(N)ncnc43)[C@H](O)[C@@H]2O)cc1,-7.9,-8.8,-5.5,-12.4,-0.6,7.3
CCCCCCCCNC(C)C(O)c1ccc(SC(C)C)cc1 (stereo unspecified),82.9*,103.9*,5.0,96.0*,22.1,-29.4
CCOC(=O)N1CCN(C2=C(NS(=O)(=O)c3ccc(C)cc3)C(=O)c3ccccc3C2=O)CC1,55.7,23.3,53.6*,23.0,-5.1,6.9
COc1ccc(/C=C2\COc3ccccc3C2=O)cc1OC,8.2,95.1*,11.7,11.5,-10.1,1.8
CN1C2CCC1/C(=C\c1ccc(F)cc1)C(=O)/C2=C/c1ccc(F)cc1,25.7,18.4,-37.0,23.0,81.7*,0.3
Cc1ccc(N2C(=O)c3cccc4c([N+](=O)[O-])ccc(c34)C2=O)c2cccnc12,74.2*,63.5*,19.8,92.2*,20.4,-2.3
CC1=NN(c2cccc(C(=O)O)c2)C(=O)/C1=C\C=C\c1ccco1,-22.0,-35.6,5.9,-33.2,-18.2,1.6
CCCCCCCCCn1c2c(c(=N)c3c1CCC3)CCCC2,91.6*,104.2*,45.7,91.6*,27.5,-56.4*
CCN(CC)CCNC(=O)c1ccc(N2CCCCC2)c(NS(=O)(=O)c2ccc(C)cc2)c1,-7.8,33.2,17.5,-3.5,-7.4,-19.0
SMILES,MITF TRPM1 inh,Peg3 prom inh,CF NFkB block,Shn3 inh set2,HIF-2a inh,KKLEB tox
COc1ccc(NC(=O)CCS(=O)(=O)c2ccc(Cl)cc2)cc1,-1.2,-18.2,1.6,9.7,7.0,1.4
CCOc1ccc(-n2c(-c3ccc(Br)cc3)c[n+]3c2CCCCC3)cc1,62.9*,7.9,0.2,73.5,2.4,-7.1
Cc1cc(NC(=O)C2CCCC2)nc2c1c(=O)oc1ccccc12,4.5,4.5,-34.4,0.8,-55.7,19.8
COc1ccc(/C=C2\SC(=S)N(CCC(=O)NCCCn3ccnc3)C2=O)cc1,2.8,-34.8,1.0,-9.9,40.2*,0.3
COc1ccc(/C=C2\SC(=N)N(c3nccs3)C2=O)cc1OC,-1.8,-13.0,13.6,9.1,-37.0,-8.8
COc1cccc(/C=C2\SC(=S)N(CCCC(=O)N3CCCCC3)C2=O)c1,20.5,53.3*,15.9,-15.9,66.8*,-14.8
COc1cccc(/C=N/NC(=O)CNC(=O)COc2ccccc2)c1O,21.1,43.0,-13.7,8.4,7.8,9.5
CC(=O)C1=C(C)NC(SCC(=O)c2cc(Cl)ccc2Cl)=C(C#N)C1c1ccco1 (stereo unspecified),13.2,27.3,7.7,81.2*,-2.8,-14.7
COC(=O)C1=C(C)N(Cc2ccccc2)C(=NCCc2c[nH]c3ccccc23)N[C@H]1c1cccc(F)c1,45.5,101.9*,24.2,97.5*,2.6,-23.1
COc1ccc(/C=C2\SC(=S)N(CCCC(=O)N3CCN(C)CC3)C2=O)cc1,1.8,-25.2,-8.2,-21.6,44.7*,-0.4
O=C(Nc1cccnc1)Nc1cccc(F)c1,-1.4,-26.2,-1.7,3.2,-72.9,-9.8
OC[C@@H]1CN(Cc2ccc3c(c2)OCO3)C[C@H](n2cnc3c(NC4CCCC4)ncnc32)O1,.,15.7,-6.6,3.6,-6.5,8.4
COc1ccc2nc(C)cc(N/N=C/c3ccccc3)c2c1,98.9*,106.9*,-312.3,19.3,-10.6,-4.8
COc1ccc(NC(=O)Nc2nc(C(N)CC(C)C)cs2)cc1 (stereo unspecified),.,11.3,2.1,4.3,15.3,9.9
c1ccc2c(c1)ccc1ccccc12,-8.6,18.9,-33.7,-8.7,-0.9,9.3
CCN1CCN(CCNC(=O)c2ccc(/C=C3/Sc4ccccc4N(Cc4ccccc4C)C3=O)cc2)CC1,-6.5,86.6*,42.6,-8.4,18.5,-76.9*
CCc1nc2ccc(C(=O)Nc3ccc(NC(C)=O)cc3)cn2c1N(C)CCCc1ccccc1,.,6.9,21.1,-8.3,-11.6,3.1
O=C(/C=C/Nc1ccc(F)cc1F)c1cccs1,12.3,12.3,-13.1,-6.0,-6.6,-67.8*
COC(=O)C1=C(C)N(Cc2ccccc2)C(=NCc2ccccc2)N[C@H]1c1ccccc1,82.7*,92.5*,-15.9,12.2,-2.1,-17.1
COc1ccc(-n2nnnc2-c2cnc(N3CCCC3)nc2C(F)(F)F)cc1,14.3,33.5,4.1,87.5*,31.1,-10.0
COc1ccc(C(C(=O)NC2CCCCC2)N(Cc2ccco2)C(=O)c2snc(C(N)=O)c2N)cc1 (stereo unspecified),12.7,57.9*,8.5,8.4,12.1,-14.1
CCCSc1nnc(CSc2nc3ccccc3s2)n1-c1ccccc1,14.0,29.7,9.3,87.3*,9.5,-4.9
